# High-throughput results: PubChem BioAssay, SRMLSC
# Many of the other results were omitted from the sample, so hits are more common in it than they were.
# MRP1 act: MRP-1 activation | H69AR cells + doxorubicin, viability rescue, CellTiter-Glo | viability increase, % at 10 µM | 140,000 compounds, 0.61% hits | AID 799;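 active means viability gain under doxorubicin at or above a set limit, the compound median plus 3 SD, cut at about 4.7% in these data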;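 further: MRP-1 overexpressing cells given doxorubicin 25 µM after compound pretreatment; 18-22 h compound pretreatment then 72 h with doxorubicin before readout; 0% = doxorubicin-only wells and 100% = vehicle-treated cells without doxorubicin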
# MRP reversal: reverses drug resistance mediated by MRP; differential viability (reversal), % at 10 µM; 85,000 compounds, 0.04% hits; H69AR cells + 2 uM doxorubicin, CellTiter-Glo, 72 h; AID 602;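 active means viability drop by adding the cancer drug above about 55%, with treated viability meeting a 40% cutoff, limit read from the data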;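 further: viability without doxorubicin minus viability with 2 µM doxorubicin for each compound; larger differential means the compound sensitizes cells more to doxorubicin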
# An asterisk follows results filed as active; / = not tested or not shown.
SMILES,MRP1 act,MRP reversal
O=C(Nc1cccc(Cl)c1)c1c(O)c2c(n(Cc3ccco3)c1=O)CCCC2,/,-5
Cc1nc2ccc(Cl)cc2c(-c2ccccc2)c1C(=O)O,0,/
O=C(Nc1cccc(Cl)c1)c1c(O)c2c(n(Cc3ccccc3)c1=O)CCCC2,5.6*,/
Cc1nnc2n1-c1ccc(Cl)cc1C(c1ccccc1)=NC2,/,20
CCOc1ccc(NC(=O)c2c(C)nn(Cc3ccccc3)c2Cl)cc1,2,/
Cc1ccc(CN2C(=O)NC(=O)C3(Cc4c(nc5ccccn5c4=O)N4CCCCCC43)C2=O)cc1 (configuration not stated),8.8*,-35
O=C1NC(=O)C2(Cc3ccccc3N3CCCC32)C(=O)N1c1cccc(Cl)c1 (configuration not stated),-3,-3
c1ccc2cc3cc4ccccc4cc3cc2c1,/,-6
Cc1cccc(N/N=C(\C(N)=O)C2=NC(C)(C)Cc3ccccc32)c1,-3,/
CSC1=NP(=S)(SC)N2CCCC2=C1C#N (configuration not stated),29*,-10
COc1ccc(C)cc1NC(=O)c1c(C)nn(Cc2ccccc2)c1Cl,4.8*,/
COC(=O)CSC1=NP(=S)(SCC(=O)OC)N2CCCC2=C1C#N (configuration not stated),-2,-12
